The source made the active and inactive calls. Rule for the calls: active = hit-call score of the fitted dose curve at least 0.9, where 1 is the maximum; inactive = score below 0.9.
assay: Tanguay_ZF_120hpf_EDEM: Oregon State University Tanguay Lab 120 Hour Post-fertilization zebrafish Assay for Edema Malformation (AID 2284400)
Outline: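 Dechorionated Tropical 5D wild-type embryos, one per well, statically exposed from 6 to 120 hpf at 28C in 0.64% DMSO. Edema scored present/absent by brightfield microscopy at 120 hpf; dead embryos not scored; fit versus DMSO.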

SMILES | AC50 | outcome
OCC(F)(F)OC(F)(F)C(F)(F)OC(F)(F)C(F)(F)OC(F)(F)CO | 28.9 µM (active) | 
OCC(F)(F)OC(F)(F)C(F)(F)OC(F)(F)C(F)(F)OC(F)(F)F |  | inactive
FC(F)(F)C(F)(C(F)(F)F)C(F)(F)C(F)(F)CC1CO1 (centres undefined) |  | inactive
O=C(O)C(F)(F)C(F)(F)C(=O)O |  | inactive
NC(=O)C(F)(F)C(F)(F)F |  | inactive
COC(=O)C(F)(F)C(F)(F)OC(F)(C(F)(F)F)C(F)(F)OC(F)=C(F)F (centres undefined) |  | inactive
O=S(=O)(F)C(F)(F)C(F)(F)C(F)(F)C(F)(F)C(F)(F)C(F)(F)C(F)(F)C(F)(F)F |  | inactive
O=C(O)C(F)(F)OC(F)(F)C(F)(F)OC(F)(F)F |  | inactive
O=C(O)C=CC(F)(C(F)(F)F)C(F)(F)F |  | inactive
CC(O)C(F)(F)C(F)(F)F (centres undefined) |  | inactive
O=C(O)C(F)(F)OC(F)(F)C(F)(F)OC(F)(F)C(=O)O |  | inactive
OCC(F)(F)OC(F)(F)C(F)(F)OC(F)(F)CO |  | inactive
O=C(O)C(F)(OC(F)(F)C(F)(F)C(F)(F)F)C(F)(F)F (centres undefined) |  | inactive
C=CC(=O)OCC(F)(F)C(F)F |  | inactive
